Counter-ions that a name gives are not always drawn.

One assay relates to HEPG2. Kind of assay: Euclidean distance of Cell Painting phenotypic profile (signed KS, 77 features) to DMSO centroid (dimensionless distance); 5 or 10 uM (library dependent); higher = stronger phenotypic change vs DMSO (phenoactivity). As to conditions: 48 h. The method, boiled down:
(§1)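 Phenoactivity is computed as Euclidean distance to the median vehicle profile. The profiles, drawn from 77 Harmony features scored as signed Kolmogorov-Smirnov statistics versus same-plate vehicle wells, were corrected for plate position, correlation-weighted and replicate-averaged at the top dose. Stained cells were imaged confocally at 20X (9 fields/well) after 48 h with library compounds at 10 or 5 uM, 0.1% DMSO final, in five cancer lines and a healthy fibroblast line.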
As for `Cc1ccnc(NS(=O)(=O)c2ccc(N)cc2)n1` [Sulfamerazine], the Euclidean distance is 0.67.

In the case of `CCNC(=O)c1[nH]nc(-c2cc(Cl)c(O)cc2O)c1-c1ccc(OC)cc1`, the Euclidean distance worked out at 3.19.

On to `CC[C@@H]1C(=O)OC[C@@H]1Cc1cncn1C` [Pilocarpine HCl], for which the Euclidean distance came out at 0.698.

`C[C@H]1O[C@@H](n2cc(F)c(=O)[nH]c2=O)[C@H](O)[C@@H]1O` [Doxifluridine] yielded an Euclidean distance of 2.72.

In turn, `Cc1ccccc1C(=O)Nc1ccc(C(=O)N2CCCC(O)c3cc(Cl)ccc32)c(C)c1` (centres undefined) [Tolvaptan] showed an Euclidean distance of 0.957.

In turn, `C[C@@H](N)[C@H]1CC[C@H](C(=O)Nc2ccncc2)CC1` displayed an Euclidean distance of 1.02.

`CC(CCc1ccccc1)NCC(O)c1ccc(O)c(C(N)=O)c1` (centres undefined) [Labetalol HCl] displayed an Euclidean distance of 0.361.

The test system of the next assay is OVCAR4. The description is as above. The conditions noted are these: 48 h. An outline of the steps: as §1
Regarding `C#C[C@]1(O)CC[C@H]2[C@@H]3CCc4cc(OC)ccc4[C@H]3CC[C@@]21C` [Mestranol], the Euclidean distance came out at 1.38.

Take `CCCC1CC(C(=O)NC(C(C)Cl)C2OC(SC)C(O)C(O)C2O)N(C)C1` (centres undefined) [Clindamycin alcoholate]: the Euclidean distance turned out to be 1.02.

`Nc1nc(=O)c2nc(CNc3ccc(C(=O)N[C@@H](CCC(=O)O)C(=O)O)cc3)cnc2[nH]1` [Folic acid] came in with an Euclidean distance of 1.25.

On to `Cc1ccc(NCCCc2ccccc2)c(N)c1`, for which the Euclidean distance stood at 0.53.

With `COC(=O)N[C@H](C(=O)N1CCC[C@H]1c1nc(-c2ccc3c(c2)O[C@@H](c2ccccc2)n2c-3cc3cc(-c4c[nH]c([C@@H]5CCCN5C(=O)[C@@H](NC(=O)OC)C(C)C)n4)ccc32)c[nH]1)C(C)C` [Elbasvir], the Euclidean distance came to 1.58.

As to `O=c1ccn([C@@H]2O[C@H](COP(=O)(O)OP(=O)(O)OP(=O)(O)OP(=O)(O)OC[C@H]3O[C@@H](n4ccc(=O)[nH]c4=O)[C@H](O)[C@@H]3O)[C@@H](O)[C@H]2O)c(=O)[nH]1` [Diquafosol Tetrasodium], the Euclidean distance was 1.2.

Molecule `O=C1Nc2ccccc2C1=O` [Isatin] had an Euclidean distance of 1.39.

The molecule `CC1(C)NC(=O)N(c2ccc([N+](=O)[O-])c(C(F)(F)F)c2)C1=O` [Nilutamide] registered an Euclidean distance of 0.959.

Consider `CC12CCC(CC1=O)C2(C)C` (centres undefined) [Camphor], for which the Euclidean distance is 1.67.

Molecule `CCCCc1nc(Cl)c(CO)n1Cc1ccc(-c2ccccc2-c2nnn[nH]2)cc1` [Losartan Potassium (DuP 753)] had an Euclidean distance of 0.893.

Consider `C[C@@H]1C[C@H]2[C@@H]3CCC4=CC(=O)C=C[C@]4(C)[C@@]3(F)[C@@H](O)C[C@]2(C)[C@@]1(O)C(=O)CO` [Dexamethasone (DHAP)], for which the Euclidean distance came out at 1.86.

Turning to `O=C(NC1CCOCC1)c1ccc(-c2cc(-c3c[nH]nc3-c3ccccn3)ccn2)cc1`, the Euclidean distance was determined as 0.73.

`COC(=O)Nc1nc2cc(Sc3ccccc3)ccc2[nH]1` [Fenbendazole] yielded an Euclidean distance of 2.83.

The molecule `CS(=O)(=O)c1ccc(-c2cnc(N)c(C(=O)Nc3ccccc3)n2)cc1` had an Euclidean distance of 1.23.

Molecule `CC(C)(Oc1ccc(C(=O)c2ccc(Cl)cc2)cc1)C(=O)O` [Fenofibric acid] returned an Euclidean distance of 0.976.

The molecule `Cc1[nH]c(/C=C2\C(=O)Nc3ccccc32)c(C)c1CCC(=O)O` [TSU-68 (SU6668. Orantinib)] showed an Euclidean distance of 0.814.

In the case of `CNC[C@H](O)c1cccc(O)c1` [Phenylephrine HCl], the Euclidean distance was determined as 0.844.

`CCCCCOc1ccccc1/C(=C\SC)n1ccnc1` [Neticonazole Hydrochloride] had an Euclidean distance of 1.05.

In turn, `NC[C@H](O)c1ccc(O)c(O)c1` [Noradrenaline bitartrate monohydrate] showed an Euclidean distance of 0.846.

Molecule `CC(C)(O)c1ccccc1CC[C@@H](SCC1(CC(=O)O)CC1)c1cccc(/C=C/c2ccc3ccc(Cl)cc3n2)c1` [Montelukast Sodium] returned an Euclidean distance of 0.733.

With `CN1CCN(CCOc2cc(OC3CCOCC3)c3c(Nc4c(Cl)ccc5c4OCO5)ncnc3c2)CC1` [Saracatinib (AZD0530)], the Euclidean distance is 3.34.

Turning to `O=C(Nc1cccnc1)N1CCC(Cc2cccc(Oc3ccc(C(F)(F)F)cn3)c2)CC1`, the Euclidean distance was determined as 0.736.

For the molecule `Nc1nc(NC2CC2)c2ncn([C@H]3C=C[C@@H](CO)C3)c2n1` [Abacavir], the Euclidean distance is 1.25.

`C=C1/C(=C\C=C2/CCC[C@]3(C)[C@@H]([C@H](C)/C=C/[C@H](C)C(C)C)CC[C@@H]23)C[C@@H](O)C[C@@H]1O` [Doxercalciferol] registered an Euclidean distance of 1.73.

Regarding `C=C1CC/C=C(/C)CC[C@@H]2[C@@H]1CC2(C)C` [Œ≤-Caryophyllene], the Euclidean distance came out at 1.68.

`NCc1ccc(S(N)(=O)=O)cc1` [Mafenide Acetate] displayed an Euclidean distance of 0.942.

`Nc1nc(F)nc2c1ncn2[C@@H]1O[C@H](COP(=O)(O)O)[C@@H](O)[C@@H]1O` [Fludarabine Phosphate] displayed an Euclidean distance of 2.98.

Source of the values: the supplement of paper PMC10127200.
